# Test results as given in PubChem BioAssay (NCI).
# Several values for one entry are separate records, joined by “and”; a condition that tells them apart may be missing. Identical values can stand only once. This is part of a sample that, as a whole, favours compounds with a hit. Of some 83,000 tested, about 20% had one in any assay.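 Cell lines were cultured in 96-well plates, exposed to a single compound concentration, and assessed for percent growth 48 hours later.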 Activity calls are given as the source filed them. The calls were made as follows: active = growth percent below 10; inactive = the rest.
# Tested on: NCI-H226 lung
# Test: NCI-60 one-dose screen, 48 h (100 = growth as untreated, 0 = no growth, -100 = all killed)
# Settings: 10 µM unless noted
row,Compound,growth
1,COc1ccc(C/C(C)=C(/c2ccc(OCCN3CCCC3)cc2)c2ccc(OC(=O)NCc3ccccc3)cc2)cc1,102% (inactive)
2,CCN(CC)CCOc1ccc(/C(=C(\Cl)c2ccccc2)c2ccccc2)cc1,27.6% (inactive) and 49.4% (inactive)
3,Cc1ccc(/C=C2\COc3ccc(O)c(O)c3C2=O)cc1,61.5% (inactive)
4,COc1ccc2c(c1)oc1c(C)c3c(c(C)c12)C(=O)N(Nc1ccccc1)C3=O,106% (inactive)
5,CCC(=C(c1ccc(OCCCN(C)C)cc1)c1ccc(OCCCN(C)C)cc1)c1ccc(Cl)cc1,-66.8% (active)
6,CCOC(=O)c1c(-c2ccc(C)cc2)c(C#N)c(=O)n(-c2cccc(C(F)(F)F)c2)c1N,100% (inactive)
7,S=c1nc(CS)[nH]c2ccccc12,87.4% (inactive)
8,O=C(N/N=C/c1ccc(O)cc1O)c1cccc(Nc2ccnc(C(F)(F)F)c2)c1,40.5% (inactive)
9,CCN(CC)CCCN1C(=O)c2c(c(C)c3c(oc4cc(OC)ccc43)c2C)C1=O,-5.51% (active)
10,Cc1ccc(NC(=O)c2ccc(CN3CCN(C)CC3)cc2)cc1Nc1nccc(-c2cccnc2)n1,89.4% (inactive) and 78.2% (inactive)
11,COc1cc(/C=C2/C=C(c3ccc(C(C)(C)C)cc3)N(CCc3ccc(S(N)(=O)=O)cc3)C2=O)cc(OC)c1OC,62.7% (inactive)
12,O=c1c(/C=C/c2ccco2)nnc2sc(Nc3ccc(Cl)cc3)nn12,85.4% (inactive)
13,Nc1[nH]nc(Nc2ccccc2)c1-c1nc2ccccc2s1,57.3% (inactive)
14,CCCCCCCCn1ccc2cc(NC(=O)CN3CCN(c4nc(C)cc(N5CCCCC5)n4)CC3)ccc21,86.1% (inactive)
15,CC/C(=C(/c1ccc(O)cc1)c1ccc(OCCN2CCCCCC2)cc1)c1ccc(Cl)cc1,89.2% (inactive)
16,C=C(C)[C@@H]1CC[C@]2(C(=O)N3CCN(C)CC3)CC[C@]3(C)[C@H](CC[C@@H]4[C@@]5(C)CC(CCCNC(C)=O)(CCCNC(C)=O)[C@H](OC(C)=O)C(C)(C)[C@@H]5CC[C@]43C)[C@@H]12,99.1% (inactive)
17,CCN(c1cc(-c2ccc(CN3CCC(/C=C/S(=O)(=O)c4ccccc4)CC3)cc2)cc(C(=O)NCc2c(C)cc(C)[nH]c2=O)c1C)C1CCOCC1,78.3% (inactive)

row,Compound,growth
1,Nc1nc(N)c2c(n1)NC(c1ccc(Cl)cc1)CC(c1cccc(Nc3ccncc3)c1)=N2 (stereo not drawn),95.3% (inactive)
2,C=C(c1ccc(C(=O)O)cc1)c1cc2c(cc1C)C(C)(C)CCC2(C)C,76% (inactive) and 86.3% (inactive)
3,O=C1OCC2=C1C(c1cccc([N+](=O)[O-])c1)c1cc3c(cc1N2CCO)CCC3 (stereo not drawn),38.2% (inactive)
4,CCN(CC)/C([O-])=c1\cccc\c1=C1\N=C(c2ccccc2)N=C1[n+]1ccc(-c2ccccc2)cc1,94.4% (inactive)
5,Cc1nc(-n2[nH]c(=O)ccc2=O)sc1N=Nc1ccccc1,85.3% (inactive)
6,Cc1ccc(-c2nc3nc(-c4ccccc4)nc(N4CCCNCC4)c3o2)cc1,88.9% (inactive)
7,O=C([C@H]1C[C@H]1c1ccc(S(F)(F)(F)(F)F)cc1)N1CCN(c2cc(Cl)ccc2C(F)(F)F)CC1,75.7% (inactive)
8,OB(O)c1ccsc1-c1nc2ccc3[nH]ncc3c2c2c1CCCC2,72% (inactive)
9,CC[C@]12CN3CCc4c([nH]c5ccccc45)[C@@](C(=O)OC)(c4cc5c(cc4OC)N(C)[C@H]4[C@@](O)(C(=O)OC)[C@H](OC(C)=O)[C@]6(CC)C=CCN7CC[C@]54[C@@H]76)CC(C3)[C@H]1O2 (stereo partly drawn),42.6% (inactive)
10,COC(=O)N/N=C/c1c[n+]([O-])c2ccccc2[n+]1[O-],109% (inactive)
11,Cn1ccnc1CN1CCSC(C(=O)Nc2ccccc2)C1 (stereo not drawn),87.1% (inactive)
12,CCNC(=O)Oc1ccc(/C(=C(/C)Cc2ccc(OC)cc2)c2ccc(OCCN(CC)CC)cc2)cc1,91.9% (inactive)
13,Cc1ccc(-c2nc(C#N)c(S(=O)(=O)N(C)C)o2)cc1,103% (inactive)
14,COCCn1cc(-c2nc(-c3cn(CCOC)c4ncccc34)cs2)c2ccccc21,87.3% (inactive)
15,Nc1nc2ccccc2c2c(=O)c3ccc(Cl)cc3sc12,98.9% (inactive)
16,CC[C@]1(O)CC2CN(CCc3c([nH]c4ccccc34)C(C(=O)OC)(c3cc4c(cc3OC)N(C=O)[C@H]3[C@@](O)(C(=O)OC)[C@H](OC(C)=O)[C@]5(CC)[C@@H]6C[C@@H]6CN6CC[C@]43[C@@H]65)C2)C1 (stereo partly drawn),19.3% (inactive)
